{"source": "PubChem BioAssay (Tox21)", "note": "Results filed as inconclusive are left out. Entries that show only a call come without a potency. Unmarked numbers belong to inactive results. Activity calls are given as the source filed them. Calls follow the shape of the dose curve; as a rule, active = well fitted activation curve with a large enough effect in the repeat runs; inconclusive = weak or mixed curves; inactive = flat fitted curve, though single readings scatter. Potency is read from the fitted curve at half-maximal effect."}
{"assay": "Caspase-3/7 induction in HepG2 cells by small molecules, qHTS assay (AID 1346978); also: nearly all actives have a fitted effect of over 15% in size", "conditions": "HepG2 caspase-3/7 activation, Caspase-Glo luminescence, 17 h; series mostly up to 92.4 µM", "text": "National Center for Advancing Translational Sciences [NCATS] NIH Chemical Genomics Center [NCGC] U.S. Environmental Protection Agency [EPA] National Institutes of Environmental Health Sciences [NIEHS] National Toxicology Program [NTP] Assay overview: Apoptosis is a process of programmed cell death and plays a central role in the development of multicellular organisms. It is a highly regulated process and induces cell death by activating caspases, which are the members of cysteine aspartic acid-specific protease (caspase) family. Caspases involved in apoptosis are classified by their mechanism of action as initiator caspases (caspase-2, -8, -9 and -10) and executioner caspases (caspase-3, -6, and -7). Inhibition of apoptosis results in number of cancers, autoimmune diseases, inflammatory diseases and viral infection. To identify small molecule compounds that induce apoptosis, a homogeneous, luminescent Caspase-Glo 3/7 assay was used. Wild type HepG2 cells were used to screen Tox21 libraries for identifying caspase-3/7 activity inducers.\nAssay Protocol Summary: HepG2 cells were dispensed at 2,000 per well in 5uL of culture medium into white solid bottom 1536-well plates (Corning Life Sciences, Corning, NY) using a Multidrop Combi (Thermo Scientific, Waltham, MA) dispenser. The assay plates were incubated at 37 C and 5% CO2 for 5hr, and then 23nL of compounds dissolved in DMSO and positive control were transferred using a Pintool station (Wako, San Diego, CA). The assay plates were incubated at 37C and 5% CO2 for 17hr. For caspase-3/7 activity read, 4uL of Caspase-Glo 3/7 reagent (Promega Corporation, Madison, WI) was added to each well of the assay plates using Flying Reagent Dispenser (FRD, Aurora Discovery, San Diego, CA) and incubated the assay plates at room temperature for 30min. The luminescence signal was quantified using a ViewLux plate reader (Perkin Elmer, Shelton, CT)."}
{"smiles": "Cc1ccc(S)cc1", "Potency": "inactive"}
{"smiles": "O=C(O)c1ccccc1NCCc1ccccc1", "Potency": "inactive"}
{"smiles": "Nc1ccc(Cl)cc1[N+](=O)[O-]", "Potency": "inactive"}
{"smiles": "CCCCCCCCCCCC[N+](C)(C)CCCS(=O)(=O)[O-]", "Potency": "inactive"}
{"smiles": "COC(=O)Nc1nc2ccc(C(=O)c3cccs3)cc2[nH]1", "Potency": "266 nM (active)"}
{"smiles": "CNC(=S)NC", "Potency": "inactive"}
{"smiles": "CCCCCCOC(=O)CCCCCCCC(=O)OCCCCCC", "Potency": "inactive"}
{"smiles": "Cc1cc(S(=O)(=O)O)ccc1N=Nc1c(O)ccc2ccccc12", "Potency": "inactive"}
{"smiles": "O=C(C(=O)c1ccccc1)c1ccccc1", "Potency": "inactive"}
{"smiles": "CCC(C(=O)OCCN(CC)CC)c1ccccc1", "note": "(stereo not given)", "Potency": "inactive"}
{"smiles": "Cc1c(C(=O)NN2CCCCC2)nn(-c2ccc(Cl)cc2Cl)c1-c1ccc(Cl)cc1", "Potency": "inactive"}
{"smiles": "CN(C)C(=O)Nc1ccc(Oc2ccc(Cl)cc2)cc1", "Potency": "inactive"}
{"smiles": "CC(=O)Oc1ccc(C(=C2CCCCC2)c2ccc(OC(C)=O)cc2)cc1", "Potency": "inactive"}
{"smiles": "CC(C)(CCl)c1ccccc1", "Potency": "inactive"}
{"smiles": "Cc1ccc(Nc2nccc(N(C)c3ccc4c(C)n(C)nc4c3)n2)cc1S(N)(=O)=O", "Potency": "inactive"}
{"smiles": "CC(=O)N(c1onc(C)c1C)S(=O)(=O)c1ccc(N)cc1", "Potency": "inactive"}
{"smiles": "CO[C@H]1O[C@H](CO)[C@@H](O)[C@H](O)[C@H]1O", "Potency": "inactive"}
{"smiles": "CCCCC(=O)O[C@]1(C(=O)CO)CC[C@H]2[C@@H]3CCC4=CC(=O)CC[C@]4(C)[C@H]3[C@@H](O)C[C@@]21C", "Potency": "inactive"}
{"smiles": "CN1CCCN=C1/C=C/c1cccs1", "Potency": "inactive"}
{"smiles": "COc1ccc(CCC(=O)c2c(O)cc(O[C@@H]3O[C@H](CO)[C@@H](O)[C@H](O)[C@H]3O[C@@H]3O[C@@H](C)[C@H](O)[C@@H](O)[C@H]3O)cc2O)cc1O", "Potency": "inactive"}
{"smiles": "CCCOc1ccc(S(=O)(=O)N2CCN(CC)CC2)cc1-c1nc2c(CC)n(Cc3ccccn3)nc2c(=O)[nH]1", "Potency": "inactive"}
{"smiles": "COC(OC)(C(=O)c1ccccc1)c1ccccc1", "Potency": "inactive"}
{"smiles": "CC(C)C(OC(=O)c1ccccc1)C(C)(C)COC(=O)c1ccccc1", "note": "(stereo not given)", "Potency": "inactive"}
{"smiles": "Cc1cc2nc3ccc(=[N+](C)C)cc-3sc2cc1N", "Potency": "inactive"}
{"smiles": "C=CC(=C)CCCC(C)(C)OC(C)=O", "Potency": "inactive"}
{"smiles": "Cc1ccc(/C=N/n2c(-c3ccccc3)csc2=S)cc1", "Potency": "inactive"}
{"smiles": "O=C(c1ccc(O)cc1)c1ccc(Cl)cc1", "Potency": "inactive"}
{"smiles": "O=C(CCCCCCCCC#CI)Oc1ccccc1", "Potency": "inactive"}
{"smiles": "CC(=O)OCC(=O)[C@@]12OC(C)(C)O[C@@H]1C[C@H]1[C@@H]3C[C@H](F)C4=CC(=O)C=C[C@]4(C)[C@@]3(F)[C@@H](O)C[C@@]12C", "Potency": "inactive"}
{"smiles": "CC(=O)CC(c1ccc([N+](=O)[O-])cc1)c1c(O)c2ccccc2oc1=O", "note": "(stereo not given)", "Potency": "inactive"}
{"smiles": "c1cnc2c(n1)CCCC2", "Potency": "inactive"}
{"smiles": "O=C(CCC1CCN(Cc2ccccc2)CC1)c1ccc2c(c1)NCCCC2", "Potency": "inactive"}
{"smiles": "CCn1cc(C(=O)O)c(=O)c2cc(F)c(N3CCNCC3)nc21", "Potency": "inactive"}
{"smiles": "O=C(N/N=C/c1ccc([N+](=O)[O-])o1)c1ccc(O)cc1", "Potency": "inactive"}
{"smiles": "O=[N+]([O-])c1cccc(S(=O)(=O)NCCNS(=O)(=O)c2cccc([N+](=O)[O-])c2)c1", "Potency": "inactive"}
{"smiles": "CC(=O)[C@H]1CC[C@H]2[C@@H]3C=CC4=CC(=O)CC[C@@]4(C)[C@@H]3CC[C@]12C", "Potency": "inactive"}
{"smiles": "O=C(O)c1snc(Cl)c1Cl", "Potency": "inactive"}
{"smiles": "CC(CCO)CCc1ccccc1", "note": "(stereo not given)", "Potency": "inactive"}
{"smiles": "Cc1ccc(S(=O)(=O)NC2CCCCC2)cc1", "Potency": "inactive"}
{"smiles": "CCCC(=O)O[C@]1(C(=O)COC(=O)CC)CC[C@H]2[C@@H]3CCC4=CC(=O)CC[C@]4(C)[C@H]3[C@@H](O)C[C@@]21C", "caspase activation": "-2.33% [at 19 µM]"}
